93 compounds from PubChem BioAssay AID463173 (ICCB-Longwood Screening Facility, Harvard Medical School, 2010) can be followed below.

Out of some 52,000 compounds screened, about 4,300 (8.3%) were called active. What follows is part of a selection rich in actives, with near analogues and random picks from the rest. A number with no mark means an inactive call. No stated cut-off is given here; in the data, active means survival mostly below about 52% (no sharp cut-off); inactive means mostly above about 56%.

For the experiment, the system named is DeltatarO mutant. Nature of the experiment: growth inhibition of S. aureus wild type versus tarO mutant, primary screen, teichoic acid synthesis inhibitors, RN4220, OD600 (AID 463173). The settings on record: OD600, 18 h, active compounds read low, screened at 18.75 µg/mL (by protocol).
As to `COc1ccc(CNC(=O)C2CCN(S(=O)(=O)c3cccc(-c4noc(C)n4)c3)CC2)cc1`, the survival was 92%.
`CCOC(=O)c1c(C)[nH]c(C)c1S(=O)(=O)N1CCC(C(=O)NCc2ccc(F)cc2)CC1`: the survival is 6% (active).
As to `COc1ccc(N(Cc2cccs2)C(=O)COc2cc(C)c(Cl)c(C)c2)cc1`, the survival was 65%.
With `CCC(=O)N1CCc2cc(Br)cc(S(=O)(=O)NCc3cccc(OC)c3)c21`, the survival was 58%.
On to `Cc1ccc(NC(=O)c2ccc(NC(=O)CCS(=O)(=O)c3cccs3)cc2)cc1F`, for which the survival is 81%.
On to `Fc1ccc(CNCCCSc2nnnn2-c2ccccc2)cc1`, for which the survival is 97%.
Then `CC1(C)OC(c2ccccc2)CC1=O` (stereo not drawn), with 110%; and `Cc1ccccc1CNC(=O)c1ccc(Cn2c(SCc3cccc(F)c3)nc3cccnc32)cc1`, with 89%; and `COc1ccccc1C(=O)Nc1ccc(C(=O)OCc2cc(=O)n3nc(C4CC4)sc3n2)cc1`, with 72%.
Regarding `COc1ccc(OC)c(CNC(=O)CN2N=C(c3ccc(Cl)cc3)CCC2=O)c1`, the survival is 96%.
Consider `COc1ccc2c(c1)CC(C(=O)Nc1cc(OC)c(OC)c(OC)c1)CO2` (stereo not drawn), for which the survival is 83%.
Regarding `COc1ccc(-c2c(C)nn3c(-c4ccccc4)cc(-c4ccccc4)nc23)cc1OC`, the survival is 96%.
For `Cc1cccc(N2CCN(C(=O)c3cccn4c(=O)c5cc(Cl)ccc5nc34)CC2C)c1` (stereo not drawn), the survival is 66%.
For `O=C(O)c1ccc(NC(=O)c2cn(-c3ccccc3)nc2-c2ccc(Br)cc2)cc1`, the survival is 24% (active).
Turning to `Cn1c(SCc2ccccc2Cl)nc(=O)c2c1NC(=O)CC2c1cc(F)ccc1F` (stereo not drawn), the survival is 45%.
Consider `CCCc1cc(C(=O)Nc2c(C)nn(Cc3ccc(C)cc3)c2C)no1`, for which the survival was 73%.
Then `CCC(=O)Nc1ccc(Cl)c(-c2nc3ccccc3[nH]2)c1`, with 49% (active); and `Cc1cc2oc(=O)c(CC(=O)O)c(C)c2c2occ(-c3ccccc3)c12`, with 53%; and `CCn1c2c(c(=O)n3ncc(C(=O)Nc4ccc(Cl)cc4C)c13)CN(Cc1ccc(OC)cc1)CC2`, with 87%.
`COC(=O)Nc1c(-c2ccccc2)nc2ccc(C)cn12`: the survival was 74%.
`CCCSc1nnc2[nH]c(=O)cc(C)n12`: the survival was 124%.
As to `Cc1ccc(-c2nc(CCNC(=O)C(=O)Nc3ccc(C)cc3C)cs2)cc1`, the survival was 66%.
Then `CC(C)(O)C1Cc2cc(/C=C/C(=O)O)c(O)cc2O1` (stereo not drawn), with 88%; and `CCc1ccccc1NC(=O)CN(c1cc(C(F)(F)F)ccc1Cl)S(=O)(=O)c1ccccc1`, with 44% (active); and `CCOc1ccccc1C(=O)N1CCC(c2nc3ccccc3o2)CC1`, with 80%.
In the case of `O=C(CN1C(=O)CC(c2ccco2)Sc2ccccc21)Nc1cccc(C(F)(F)F)c1` (stereo not drawn), the survival was 103%.
Then `COc1cccc(NC(=O)c2cc(CN3CCOCC3)on2)c1`, with 88%; and `O=C(c1cc2ccc3cccnc3c2[nH]1)N1CCN(c2ccc(Cl)cc2)CC1`, with 84%.
`CCOc1ccc(NC(=O)N2CCC(CN3CCc4ccccc4C3)CC2)cc1`: the survival is -1% (active).
Then `COc1ccc(N2CCN(C(=O)Cn3c(-c4cccs4)cc4ccccc43)CC2)cc1`, with 80%; and `CCc1ccc(NC(=O)N(Cc2c[nH]c3ccccc23)C2CCCCCC2)cc1`, with 102%.
Consider `CCc1ccccc1N(CC(=O)N1CCc2ccccc2C1)S(C)(=O)=O`, for which the survival is 96%.
To `Cc1ccc(S(=O)(=O)Nc2ccc3c(c2)CCCN3C(=O)c2cccs2)cc1` belongs 75%; to `COc1ccc(C2=CC(c3ccccc3F)n3ncc(C(=O)Nc4ccc(C)cc4)c3N2)cc1` (stereo not drawn), 107%.
Consider `Cc1ccc(/C=C(\C#N)c2nc3ccccc3c(=O)[nH]2)cc1`, for which the survival is 93%.
Then `CCCCC(CC)CNC(=O)CCCc1nnc2n(CCC)c(=O)c3sccc3n12` (stereo not drawn), with 75%; and `CCOc1ccccc1CNC(=O)CN(c1ccc(C)cc1)S(=O)(=O)N(C)C`, with 70%; and `CC(C(=O)Nc1ccccc1C(F)(F)F)n1nnc2sc3c(c2c1=O)CCCC3` (stereo not drawn), with 81%.
In the case of `O=C(NCc1ccccc1)C(=O)NCC(c1ccc2c(c1)OCO2)N1CCOCC1` (stereo not drawn), the survival was 92%.
For `Cc1ccc(-c2nc3nc(C)cc(N4CCN(c5cc(Cl)ccc5C)CC4)n3n2)cc1`, the survival is 86%.
Take `COc1ccccc1CNC(=O)CCNS(=O)(=O)c1cccc2nsnc12`: the survival was 64%.
To `CCOC(=O)c1cnn(-c2ccc(C(=O)Nc3ccc(OC(F)(F)F)cc3)cc2)c1N` belongs 124%.
Regarding `COC(=O)CSc1ncc2c(n1)-c1ccccc1N(Cc1ccccc1C)S2(=O)=O`, the survival was 99%.
For `CCOc1ccc(NC(=O)COc2ccc(S(=O)(=O)NC3CCCCC3)cc2)cc1`, the survival was 62%.
For the compound `O=C(Cn1cnc2c(nc3n2CCCCC3)c1=O)Nc1cccc(C(F)(F)F)c1`, the survival is 83%.
Turning to `Cc1ccc(-n2nc(C)c3c(C(F)(F)F)cc(-c4cccnc4)nc32)cc1Cl`, the survival is 53%.
Turning to `Cc1nc2sccn2c(=O)c1S(=O)(=O)Nc1ccc(N2CCN(C)CC2)cc1`, the survival was 106%.
With `CC1CCCc2sc3nc(SCC(=O)c4ccc(Br)cc4)nc(N)c3c21` (stereo not drawn), the survival was 42%.
For `Cc1ccc(CNC(=O)Cn2ncc3c([nH]c4ccc(C)cc43)c2=O)cc1`, the survival was 88%.
Regarding `COc1cccc(-c2cc(C(=O)Nc3ccn(Cc4ccc(C)cc4)n3)no2)c1`, the survival is 33% (active).
Regarding `COc1cccc(C(=O)c2cn(CC(=O)Nc3cccc(C)c3C)c3nc(C)ccc3c2=O)c1`, the survival was 67%.
As for `CCSc1nnc2c(n1)OC(c1ccc(OC)c(OC)c1)N(C(C)=O)c1ccccc1-2` (stereo not drawn), the survival was 53%.
For the compound `CCc1ccc(NC(=O)c2ccc3oc(=O)n(Cc4ccccc4)c3c2)cc1`, the survival was 6% (active).
For `CCc1cccc(C)c1NC(=O)C1CCN(S(=O)(=O)Cc2ccccc2)CC1`, the survival is 84%.
As to `CNC(=O)c1ccc(Nc2nnc(-c3ccc(C)c(S(=O)(=O)N4CCCCC4)c3)c3ccccc23)cc1`, the survival was 54% (active).
`CCOc1ccc(NC(=O)CSc2nc(-c3ccc(OC)cc3)nc3c2Cc2c(CO)cnc(C)c2O3)cc1`: the survival is 79%.
`CSc1ccc(CCNC(=O)c2ccc3c(Cl)c4c(nc3c2)CCCC4)cc1`: the survival was 64%.
Then `CCOc1ccc(/C=C(\C#N)C(=O)NCc2ccco2)cc1OC`, with 113%.
For `c1ccc(Cn2ncc3c(N4CCCCC4)ncnc32)cc1`, the survival was 77%.
To `CCCCNC(=O)Cn1cnc2sc(C)c(S(=O)(=O)N3CCN(c4ccccc4OC)CC3)c2c1=O` belongs 86%; to `CCOC(=O)c1c(-c2ccc(C)cc2)csc1NC(=O)c1nc(SC(C)C)ncc1Cl`, 61%.
In the case of `COc1cc(NC(=O)C2CCN(c3cnccn3)CC2)cc(OC)c1`, the survival is 79%.
Then `CCOc1ccccc1N(CC)C(=O)c1cc2ccc3cccnc3c2[nH]1`, with 102%; and `CCC(=O)C1=C(c2ccccc2)N(C(=O)CC)n2c(nnc2-c2ccccc2)S1`, with -5% (active).
Take `Cc1cc(C)cc(NC(c2cccc(Cl)c2)c2nnc(-c3ccccc3)o2)c1` (stereo not drawn): the survival was 92%.
Consider `CN(c1ccc(Cl)cc1)S(=O)(=O)c1nnc(NC(=O)C2CCCCC2)s1`, for which the survival was 106%.
As to `O=C(CSc1nc(-c2cccs2)nc2cc(=O)[nH]n12)Nc1ccccc1F`, the survival is 47% (active).
For `Cc1c(NC(=O)c2cc(-c3cccc(O)c3)on2)c(=O)n(-c2ccccc2)n1C`, the survival is 56%.
On to `O=C(CSc1nc(Nc2ccc(F)c(F)c2)c2ccccc2n1)c1ccc(Cl)cc1`, for which the survival is 101%.
Take `COc1ccc(-c2cc3ncc(C(=O)c4cc([N+](=O)[O-])ccc4O)cn3n2)cc1`: the survival is 33% (active).
Consider `O=S(=O)(NCc1nc2cccnc2n1Cc1ccccc1Cl)c1ccc(F)c(Cl)c1`, for which the survival is 87%.
As for `COC(=O)c1cc(-c2cocc2C=C(C#N)C#N)ccc1Cl`, the survival is 84%.
Take `CCCc1nnc(NC(=O)c2nc(SCC)ncc2Cl)s1`: the survival is 76%.
To `CCN(CC)C(=O)Cn1c(=O)sc2ccccc21` belongs 85%; to `CCOc1ccccc1N(CC)C(=O)Cn1ncc2c([nH]c3ccccc32)c1=O`, 46% (active).
With `CCCn1cc(S(=O)(=O)c2cccc(Cl)c2)c(=O)c2cc(F)c(N3CCOCC3)cc21`, the survival was 74%.
For the compound `COc1ccc(CNC(=O)c2cnn(-c3ccc(OC)cc3)c2C2CCN(C(=O)OC(C)(C)C)CC2)cc1`, the survival is 74%.
To `Cc1ccn2c(Nc3ccccc3C)c(-c3ccncc3)nc2c1` belongs 85%.
As to `COc1cc(OC)c(NC(=O)N2CCCn3nc(C)cc32)cc1Cl`, the survival is 47% (active).
In the case of `CCCCNc1nc2c(-c3cccc(Br)c3)nnn2c2ccccc12`, the survival is 101%.
Turning to `Cc1cc(C)c2oc(C(=O)Nc3ccc(S(=O)(=O)N4CCC(C)CC4)cc3)cc(=O)c2c1`, the survival is 48%.
`O=C(NC1CCCCC1)c1ccc2c(c1)N(Cc1cccc(Cl)c1)C(=O)c1ccccc1S2=O` (stereo not drawn): the survival is 101%.
Consider `CCOc1cccc(-c2nc3ccccc3c(=O)o2)c1`, for which the survival is 35% (active).
As for `CCOC(=O)N1CCC(NC(=O)c2ccc3c(c2)N(Cc2ccccc2)C(=O)c2ccccc2S3=O)CC1` (stereo not drawn), the survival was 57%.
Then `O=C(OCc1cc(=O)n2nc(-c3cccs3)sc2n1)c1ccccc1Br`, with 75%; and `CC(=O)c1c(C)oc2c1cc(NS(=O)(=O)c1ccc(C(C)(C)C)cc1)c1ccccc12`, with 64%; and `Cc1cccc(NC(=O)c2sc3cccc(Cl)c3c2Cl)c1`, with 11% (active).
Then `CCCCOC(=O)c1ccc(Nc2ncnc3[nH]ncc23)cc1`, with 55%; and `Cc1ccc(-c2nc3ccccn3c2Nc2ccc3c(c2)OCCO3)s1`, with 79%; and `Cc1nc(C)c(-c2ccc(SCC(=O)Nc3ccc(F)c(F)c3)nn2)s1`, with 102%.
To `COc1ccc(-c2c3c(=O)n(C)c(=O)n(C)c3c3n2-c2ccccc2NC3c2ccc(O)cc2O)cc1` (stereo not drawn) belongs 0% (active); to `O=C(CSc1cn(CCNC(=O)c2cccc(C(F)(F)F)c2)c2ccccc12)Nc1ccc2c(c1)OCCO2`, 87%; to `O=C(Nc1ccc2nc(SCC(=O)N3CCOCC3)sc2c1)c1cccc(Cl)c1`, 32% (active).
